Measurements taken from the supplement of paper PMC6089552.
In all, about 3,200 compounds went through this assay and about 300 (9.4%) showed activity. The full list was thinned out, with actives kept by preference.

Test system: A673/TR/shEF
Experiment: cell viability (LOESS-normalised, relative to median of negative controls) (log2 ratio); higher = more viable cells (less compound effect), active = hit call of the paper (over 3 MAD below the median)
Settings: treatment time: 72 h
How it was run: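 A673/TR/shEF Ewing sarcoma cells were plated at 1,500 per well in 384-well plates and cultured with or without doxycycline, added 24 h before compounds, to induce EWS-FLI1 shRNA knockdown. Library compounds at two or more concentrations, alongside DMSO controls, were applied for three days. Cell viability was measured by CellTiter-Glo luminescence on an Envision reader. Readings were LOESS-corrected per plate, divided by the median of negative controls and log2-transformed, and hits were wells lying at least three median absolute deviations from the median of all screened wells.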

[1] = 0.25 µM, library screen: screen1, EWS-FLI1 expression: high (no doxycycline)
[2] = 0.25 µM, library screen: screen1, EWS-FLI1 expression: low (doxycycline-induced shRNA knockdown)
[3] = 2.5 µM, library screen: screen1, EWS-FLI1 expression: high (no doxycycline)
[4] = 2.5 µM, library screen: screen1, EWS-FLI1 expression: low (doxycycline-induced shRNA knockdown)
[5] = 0.25 µM, library screen: screen2, EWS-FLI1 expression: high (no doxycycline)
[6] = 0.25 µM, library screen: screen2, EWS-FLI1 expression: low (doxycycline-induced shRNA knockdown)
[7] = 2.5 µM, library screen: screen2, EWS-FLI1 expression: high (no doxycycline)
[8] = 2.5 µM, library screen: screen2, EWS-FLI1 expression: low (doxycycline-induced shRNA knockdown)
[9] = 0.025 µM, library screen: screen1, EWS-FLI1 expression: high (no doxycycline)
[10] = 0.025 µM, library screen: screen1, EWS-FLI1 expression: low (doxycycline-induced shRNA knockdown)
[11] = 25 µM, library screen: screen1, EWS-FLI1 expression: high (no doxycycline)
[12] = 25 µM, library screen: screen1, EWS-FLI1 expression: low (doxycycline-induced shRNA knockdown)

Measured: cell viability (log2)

CC1CC(Cl)CCC1C(=O)OC(C)(C)C (stereo not drawn)
inactive: [1] -0.0203 | [2] 0.0889 | [3] 0.151 | [4] 0.103

Cn1c(=O)c2c(ncn2CCCl)n(C)c1=O
inactive: [1] 0.086 | [2] -0.0151 | [3] -0.000593 | [4] 0.00538

CC(=O)O[C@H]1C[C@@H](OC(C)=O)C(C)(C)C2C[C@@H](OC(C)=O)[C@]3(C)C(CC[C@@]4(C)[C@H](c5ccoc5)C[C@H]5O[C@]543)[C@]21C (stereo partly drawn)
inactive: [1] 0.134 | [2] 0.0408 | [3] 0.129 | [4] 0.147

C[C@@H]1O[C@H](C[N+](C)(C)C)C[C@H]1O
inactive: [5] 0.143 | [6] 0.0741 | [7] 0.116 | [8] -0.0161

CCCN(CCC)C1CCc2cccc(O)c2C1 (stereo not drawn)
inactive: [5] 0.114 | [6] 0.0781 | [7] 0.143 | [8] 0.0595

CC(C)[C@]12O[C@H]1[C@@H]1O[C@@]13[C@@]1(C)CCC4=C(COC4=O)[C@@H]1C[C@@H]1O[C@@]13C2=O
active: [1] -2.66 | [2] -3.01 | [3] -3.24 | [4] -2.91

CC(C)c1ccc2c(c1O)CCC1C3=C(CCC21C)C(=O)OC3 (stereo not drawn)
inactive: [1] 0.0257 | [2] 0.104 | [3] 0.151 | [4] 0.343

O=C1C(Cl)=C(Cl)C(=O)C(Cl)=C1Cl
inactive: [1] 0.0885 | [2] 0.0373 | [3] 0.114 | [4] 0.156

ClC1C(Cl)C(Cl)C(Cl)C(Cl)C1Cl (stereo not drawn)
inactive: [1] 0.118 | [2] 0.0584 | [3] 0.159 | [4] -0.0362

C[N+]1(C)C2CC(OC(=O)[C@H](CO)c3ccccc3)CC1C1OC12 (stereo partly drawn)
inactive: [5] 0.208 | [6] 0.126 | [7] 0.131 | [8] 0.157

CCNC(=O)[C@H]1O[C@@H](n2cnc3c(N)ncnc32)[C@H](O)[C@@H]1O
inactive: [5] 0.186 | [6] 0.0998 | [7] 0.0806 | [8] 0.122

COc1c2c(cc3c1OCO3)CCN(C)C2
inactive: [1] 0.00337 | [2] -0.0221 | [3] 0.133 | [4] 0.0446

COc1cccc2c1cc([N+](=O)[O-])c1c(C(=O)O)cc3c(c12)OCO3
inactive: [1] 0.0105 | [2] 0.00257 | [4] -0.0027
active: [3] -0.209

CC(N)Cc1c[nH]c2ccccc12 (stereo not drawn)
inactive: [5] 0.229 | [6] 0.175 | [7] 0.0609 | [8] 0.105

CCn1cnc2c(Nc3cccc(Cl)c3)nc(N[C@@H]3CCCC[C@@H]3N)nc21
active: [7] -0.199
inactive: [5] 0.222 | [6] 0.14 | [8] -0.0222

C[C@H]1C[C@@H](O)[C@]2(O)[C@@]13CC(=O)OC[C@@]2(C)[C@](C)(O)C(=O)C3
inactive: [1] 0.0914 | [2] -0.0111 | [3] 0.0806 | [4] 0.024

CN[C@@H]1C[C@H]2O[C@@](C)([C@@H]1OC)n1c3ccccc3c3c4c(c5c6ccccc6n2c5c31)C(=O)NC4
active: [9] -2.08 | [10] -1.86 | [1] -3.68 | [2] -3.78 | [3] -4.25 | [4] -4.31 | [11] -4.11 | [12] -4.31

CC(=O)O[C@H]1C[C@@H](OC(C)=O)C(C)(C)C2C[C@@H](OC(C)=O)[C@]3(C)C(CC[C@@]4(C)[C@H](c5ccoc5)C(=O)[C@H]5O[C@]543)[C@]21C (stereo partly drawn)
inactive: [1] 0.0663 | [2] 0.135 | [3] 0.0399 | [4] 0.171

c1ccc2c(c1)cc1ccc3cccc4ccc2c1c34
inactive: [1] 0.0949 | [2] 0.14 | [3] 0.11 | [4] 0.179

Cc1c(N)nc(C(CC(N)=O)NCC(N)C(N)=O)nc1C(=O)NC(C(=O)NC(C)C(O)C(C)C(=O)NC(C(=O)NCCc1nc(-c2nc(C(=O)NCCC[S+](C)C)cs2)cs1)C(C)O)C(O[C@@H]1O[C@@H](CO)[C@@H](O)[C@H](O)[C@@H]1O[C@H]1O[C@H](CO)[C@@H](O)[C@H](OC(N)=O)[C@@H]1O)c1cnc[nH]1 (stereo partly drawn)
inactive: 0.103 µM, library screen: screen3, EWS-FLI1 expression: high (no doxycycline) 0.0914 | 0.103 µM, library screen: screen3, EWS-FLI1 expression: low (doxycycline-induced shRNA knockdown) 0.135 | 0.308 µM, library screen: screen3, EWS-FLI1 expression: high (no doxycycline) 0.115 | 0.308 µM, library screen: screen3, EWS-FLI1 expression: low (doxycycline-induced shRNA knockdown) 0.0961 | 0.926 µM, library screen: screen3, EWS-FLI1 expression: high (no doxycycline) 0.0288 | 0.926 µM, library screen: screen3, EWS-FLI1 expression: low (doxycycline-induced shRNA knockdown) 0.0331 | 2.8 µM, library screen: screen3, EWS-FLI1 expression: high (no doxycycline) 0.152 | 2.8 µM, library screen: screen3, EWS-FLI1 expression: low (doxycycline-induced shRNA knockdown) 0.1 | 8.3 µM, library screen: screen3, EWS-FLI1 expression: high (no doxycycline) 0.12 | 8.3 µM, library screen: screen3, EWS-FLI1 expression: low (doxycycline-induced shRNA knockdown) 0.0649 | 25 µM, library screen: screen3, EWS-FLI1 expression: high (no doxycycline) 0.18 | 25 µM, library screen: screen3, EWS-FLI1 expression: low (doxycycline-induced shRNA knockdown) 0.0742

O=C(CCCN1CCC2(CC1)C(=O)N(CCc1ccc(N=C=S)cc1)CN2c1ccccc1)c1ccc(F)cc1
inactive: [5] 0.156 | [6] 0.15 | [7] 0.122 | [8] 0.0672

CC1(C(=O)O)C2CCC(O2)C1(C)C(=O)O (stereo not drawn)
inactive: [9] 0.144 | [10] -0.0798 | [1] 0.0748 | [2] -0.099 | [5] 0.137 | [6] 0.0724 | [3] -0.00382 | [4] -0.0912 | [7] 0.0145 | [8] 0.0152
active: [11] -0.932 | [12] -0.597
